# Results: PubChem BioAssay (NCATS)
# Records with an inconclusive call do not appear. A number with no mark means an inactive call. Activity calls are given as the source filed them. The call rests on the fitted dose curve; in most records, active means well fitted curve in the direction sought with a large enough effect; inconclusive means small, poorly fitted or top-dose-only effect, or another doubt; inactive means no such curve, though single readings can be large; an effect the other way counts as inactive or inconclusive.
# Columns and labels:
# [1] = Quantitative High-Throughput drug screen in 47 multiple myeloma cell lines against the NCATS MIPE library collection: KMS27_JCRB cell viability assay (AID 1918970); further: nearly all actives have a fitted effect of over 30% in size; further: potency means the concentration at half of the fitted maximal effect
# In short: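 Luminescent ATP read-out (CellTiter-Glo, 5 min at room temperature) after 48 h compound exposure of 500 KMS27_JCRB cells per well; DMSO wells define full viability and media-only wells zero.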
# [2] = Quantitative High-Throughput drug screen in 47 multiple myeloma cell lines against the NCATS MIPE library collection: KMS12BM_JCRB cell viability assay (AID 1918971); further: nearly all actives have a fitted effect of over 35% in size; further: potency means the concentration at half of the fitted maximal effect
# In short: (§1)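 Myeloma cell lines, 500 cells per well, exposed to MIPE 4.0 library compounds for 48 h at 37C, 5% CO2. Viability from ATP by CellTiter-Glo luminescence; normalised to DMSO (100%) and media-only (0%) wells.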
# [3] = Quantitative High-Throughput drug screen in 47 multiple myeloma cell lines against the NCATS MIPE library collection: MOLP8_DSMZ cell viability assay (AID 1918977); further: nearly all actives have a fitted effect of over 45% in size; further: potency means the concentration at half of the fitted maximal effect
# In short: (§2)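 Inhibition of viability over 48 h was scored by ATP content (CellTiter-Glo) in 500-cell wells. Zero and full viability were defined by media-only and DMSO-only wells.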
# [4] = Quantitative High-Throughput drug screen in 47 multiple myeloma cell lines against the NCATS MIPE library collection: NCIH929_DSMZ cell viability assay (AID 1918978); further: nearly all actives have a fitted effect of over 35% in size; further: potency means the concentration at half of the fitted maximal effect
# In short: as §2
# [5] = Quantitative High-Throughput drug screen in 47 multiple myeloma cell lines against the NCATS MIPE library collection: L363_DSMZ cell viability assay (AID 1918984); further: nearly all actives have a fitted effect of over 40% in size; further: potency means the concentration at half of the fitted maximal effect
# In short: as §2
# [6] = Quantitative High-Throughput drug screen in 47 multiple myeloma cell lines against the NCATS MIPE library collection: KMS34_JCRB cell viability assay (AID 1918985); further: nearly all actives have a fitted effect of over 40% in size; further: potency means the concentration at half of the fitted maximal effect
# In short: as §2
# [7] = Quantitative High-Throughput drug screen in 47 multiple myeloma cell lines against the NCATS MIPE library collection: OPM1_PLB cell viability assay (AID 1918989); further: nearly all actives have a fitted effect of over 40% in size; further: potency means the concentration at half of the fitted maximal effect
# In short: as §2
# [8] = Quantitative High-Throughput drug screen in 47 multiple myeloma cell lines against the NCATS MIPE library collection: SKMM1_PLB cell viability assay (AID 1919863); details: SKMM1 myeloma viability, CellTiter-Glo ATP, 48 h; viability: active compounds read low; further: nearly all actives have a fitted effect of over 35% in size; further: potency means the concentration at half of the fitted maximal effect
# In short: as §2
# [9] = Quantitative High-Throughput drug screen in 47 multiple myeloma cell lines against the NCATS MIPE library collection: KMS26_JCRB cell viability assay (AID 1918975); further: nearly all actives have a fitted effect of over 45% in size; further: potency means the concentration at half of the fitted maximal effect
# In short: as §1
# [10] = Quantitative High-Throughput drug screen in 47 multiple myeloma cell lines against the NCATS MIPE library collection: MM1R_ATCC cell viability assay (AID 1918981); further: nearly all actives have a fitted effect of over 35% in size; further: potency means the concentration at half of the fitted maximal effect
# In short: as §2
# [11] = Quantitative High-Throughput drug screen in 47 multiple myeloma cell lines against the NCATS MIPE library collection: LP1_DSMZ cell viability assay (AID 1918982); further: nearly all actives have a fitted effect of over 35% in size; further: potency means the concentration at half of the fitted maximal effect
# In short: as §2
# [12] = Quantitative High-Throughput drug screen in 47 multiple myeloma cell lines against the NCATS MIPE library collection: MM1S_ATCC cell viability assay (AID 1918980); further: nearly all actives have a fitted effect of over 45% in size; further: potency means the concentration at half of the fitted maximal effect
# In short: as §2
# [13] = Quantitative High-Throughput drug screen in 47 multiple myeloma cell lines against the NCATS MIPE library collection: OCIMY7_PLB cell viability assay (AID 1918987); further: nearly all actives have a fitted effect of over 65% in size; further: potency means the concentration at half of the fitted maximal effect
# In short: as §2
# [14] = Quantitative High-Throughput drug screen in 47 multiple myeloma cell lines against the NCATS MIPE library collection: OCIMY5_PLB cell viability assay (AID 1918988); further: nearly all actives have a fitted effect of over 65% in size; further: potency means the concentration at half of the fitted maximal effect
# In short: as §2
# [15] = Quantitative High-Throughput drug screen in 47 multiple myeloma cell lines against the NCATS MIPE library collection: KMS12PE_JCRB cell viability assay (AID 1918972); further: nearly all actives have a fitted effect of over 30% in size; further: potency means the concentration at half of the fitted maximal effect
# In short: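 Steps: seed 500 cells per well; pin-transfer MIPE 4.0 library; incubate 48 h at 37C, 5% CO2, humidified; add CellTiter-Glo, 5 min room temperature; read luminescence.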
# [16] = Quantitative High-Throughput drug screen in 47 multiple myeloma cell lines against the NCATS MIPE library collection: OCIMY1_PLB cell viability assay (AID 1918979); further: nearly all actives have a fitted effect of over 35% in size
# In short: as §2
# [17] = Quantitative High-Throughput drug screen in 47 multiple myeloma cell lines against the NCATS MIPE library collection: KMS28PE_JCRB cell viability assay (AID 1918983); further: nearly all actives have a fitted effect of over 35% in size; further: potency means the concentration at half of the fitted maximal effect
# In short: as §2
# [18] = Quantitative High-Throughput drug screen in 47 multiple myeloma cell lines against the NCATS MIPE library collection: KMS20_JCRB cell viability assay (AID 1918973); further: nearly all actives have a fitted effect of over 45% in size; further: potency means the concentration at half of the fitted maximal effect
# In short: (§3)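 Relative luminescence from CellTiter-Glo served as the viability signal, referenced to DMSO-treated (100%) and cell-free medium (0%) controls. Treatment lasted 48 hours at 37C with 500 cells per well.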
# [19] = Quantitative High-Throughput drug screen in 47 multiple myeloma cell lines against the NCATS MIPE library collection: KMS21BM_JCRB cell viability assay (AID 1918974); details: ATP luminescence, 48 h; viability: at 45.8 µM (top of the series) unless noted
# In short: as §3
# [20] = Quantitative High-Throughput drug screen in 47 multiple myeloma cell lines against the NCATS MIPE library collection: MMM1_PLB cell viability assay (AID 1918976)
# In short: as §2
structure (smiles),measurement,setting,value
O=C(NOCC1CC1)c1ccc(F)c(F)c1Nc1ccc(I)cc1Cl,Potency,[1],4.18 µM (active)
same,Potency,[2],20.9 µM (active)
same,Potency,[3],14.8 µM (active)
same,Potency,[4],20.9 µM (active)
same,Potency,[5],18.7 µM (active)
same,Potency,[6],23.5 µM (active)
same,Potency,[7],18.7 µM (active)
same,Potency,[8],20.9 µM (active)
S=c1nc[nH]c2nc[nH]c12,Potency,[1],7.43 µM (active)
same,Potency,[2],13.2 µM (active)
same,Potency,[9],5.9 µM (active)
same,Potency,[3],inactive
same,Potency,[4],2.96 µM (active)
same,Potency,[10],7.43 µM (active)
same,Potency,[11],10.5 µM (active)
same,Potency,[7],1.66 µM (active)
same,viability,[8],104%
Cc1cc2cc3c(C)cc(=O)oc3c(C)c2o1,Potency,[1],26.4 µM (active)
same,Potency,[2],16.6 µM (active)
same,Potency,[3],inactive
same,Potency,[4],8.33 µM (active)
same,Potency,[12],5.9 µM (active)
same,Potency,[10],20.9 µM (active)
same,Potency,[5],23.5 µM (active)
same,Potency,[6],inactive
same,Potency,[13],26.4 µM (active)
same,Potency,[14],8.33 µM (active)
same,Potency,[8],26.4 µM (active)
COC(=O)C1=C(C)NC(C)=C(C(=O)OCCCN2CCC(c3ccccc3)(c3ccccc3)CC2)C1c1cccc([N+](=O)[O-])c1 (stereo unspecified),Potency,[1],inactive
same,Potency,[15],inactive
same,Potency,[3],inactive
same,Potency,[4],inactive
same,Potency,[16],inactive
same,Potency,[10],20.9 µM (active)
same,Potency,[11],inactive
same,Potency,[17],inactive
same,Potency,[6],3.32 µM (active)
same,Potency,[13],inactive
same,viability,[8],122%
CC(C)c1nc(CN(C)C(=O)N[C@H](C(=O)N[C@@H](Cc2ccccc2)C[C@H](O)[C@H](Cc2ccccc2)NC(=O)OCc2cncs2)C(C)C)cs1,Potency,[1],inactive
same,Potency,[2],4.69 µM (active)
same,Potency,[11],16.6 µM (active)
same,Potency,[5],inactive
same,Potency,[6],16.6 µM (active)
same,Potency,[13],20.9 µM (active)
same,Potency,[7],inactive
CCC1=C(C)CN(C(=O)NCCc2ccc(S(=O)(=O)NC(=O)NC3CCC(C)CC3)cc2)C1=O (stereo unspecified),Potency,[1],inactive
same,Potency,[15],inactive
same,Potency,[18],inactive
same,Potency,[19],inactive
same,Potency,[9],inactive
same,Potency,[4],inactive
same,Potency,[16],inactive
same,Potency,[10],inactive
same,Potency,[11],inactive
same,Potency,[17],inactive
same,Potency,[5],inactive
same,Potency,[6],inactive
same,Potency,[14],inactive
same,Potency,[7],inactive
CC(C)[N+]1(C)[C@@H]2CC[C@H]1CC(OC(=O)C(CO)c1ccccc1)C2 (stereo partly specified),Potency,[1],14.8 µM (active)
same,Potency,[15],16.6 µM (active)
same,Potency,[9],inactive
same,Potency,[3],inactive
same,Potency,[16],inactive
same,Potency,[10],inactive
same,Potency,[17],inactive
same,Potency,[5],14.8 µM (active)
same,Potency,[6],inactive
same,Potency,[14],inactive
same,viability,[8],150%
CC(S)C(=O)NCC(=O)O (stereo unspecified),Potency,[1],inactive
same,Potency,[15],inactive
same,Potency,[3],inactive
same,Potency,[4],inactive
same,Potency,[16],inactive
same,Potency,[10],inactive
same,Potency,[17],inactive
same,Potency,[14],inactive
same,Potency,[7],inactive
same,viability,[8],132%
CC(C)c1ccc2c(c1)c(SC(C)(C)C)c(CC(C)(C)C(=O)O)n2Cc1ccc(Cl)cc1,Potency,[1],inactive
same,Potency,[2],20.9 µM (active)
same,Potency,[20],2.64 µM (active)
same,Potency,[4],26.4 µM (active)
same,Potency,[16],inactive
same,Potency,[12],7.43 µM (active)
same,Potency,[13],14.8 µM (active)
same,Potency,[7],inactive
Nc1nc(N)c(N=O)c(OCC2CCCCC2)n1,Potency,[1],6.62 µM (active)
same,Potency,[2],13.2 µM (active)
same,Potency,[9],13.2 µM (active)
same,Potency,[3],5.26 µM (active)
same,Potency,[4],5.26 µM (active)
same,Potency,[10],14.8 µM (active)
same,Potency,[17],14.8 µM (active)
same,Potency,[5],2.64 µM (active)
same,Potency,[6],11.8 µM (active)
same,Potency,[13],1.48 µM (active)
same,Potency,[14],13.2 µM (active)
same,Potency,[7],7.43 µM (active)
Cc1ccc(S(=O)(=O)NC(=O)NN2CC3CCCC3C2)cc1 (stereo unspecified),Potency,[1],20.9 µM (active)
same,Potency,[15],26.4 µM (active)
same,Potency,[18],10.5 µM (active)
same,Potency,[13],20.9 µM (active)
same,Potency,[7],20.9 µM (active)
COC(=O)C1=C(C)NC(C)=C(C(=O)OC(C)C)C1c1cccc2nonc12 (stereo unspecified),Potency,[1],inactive
same,Potency,[2],18.7 µM (active)
same,Potency,[9],inactive
same,Potency,[20],5.9 µM (active)
same,Potency,[4],2.64 µM (active)
same,Potency,[16],inactive
same,Potency,[10],inactive
same,Potency,[17],18.7 µM (active)
same,Potency,[13],6.62 µM (active)
same,Potency,[14],inactive
same,Potency,[7],26.4 µM (active)
O=C(NC(Cc1cc(=O)[nH]c2ccccc12)C(=O)O)c1ccc(Cl)cc1 (stereo unspecified),Potency,[1],inactive
same,Potency,[2],inactive
same,Potency,[20],9.35 µM (active)
same,Potency,[3],inactive
same,Potency,[4],inactive
same,Potency,[16],inactive
same,Potency,[10],inactive
same,Potency,[14],14.8 µM (active)
same,Potency,[7],inactive
same,viability,[8],118%
NC(=O)Cc1cccc(C(=O)c2ccccc2)c1N,Potency,[1],inactive
same,Potency,[15],inactive
same,Potency,[9],inactive
same,Potency,[3],inactive
same,Potency,[4],inactive
same,Potency,[10],inactive
same,Potency,[17],inactive
same,Potency,[5],inactive
same,Potency,[14],4.69 µM (active)
same,viability,[8],121%
N=C(N)c1ccc2cc(OC(=O)c3ccc(N=C(N)N)cc3)ccc2c1,Potency,[1],inactive
same,Potency,[2],23.5 µM (active)
same,Potency,[20],0.935 µM (active)
same,Potency,[4],inactive
same,Potency,[12],inactive
same,Potency,[10],inactive
same,Potency,[11],inactive
same,Potency,[6],6.62 µM (active)
same,Potency,[14],18.7 µM (active)
same,Potency,[8],8.33 µM (active)
O=C(CCc1ccc(O)cc1)c1c(O)cc(O)cc1O,Potency,[1],1.05 µM (active)
same,Potency,[2],0.332 µM (active)
same,Potency,[9],0.166 µM (active)
same,Potency,[20],0.132 µM (active)
same,Potency,[10],0.148 µM (active)
same,Potency,[17],0.935 µM (active)
same,Potency,[5],0.935 µM (active)
same,Potency,[13],0.148 µM (active)
same,Potency,[14],0.132 µM (active)
same,Potency,[7],1.18 µM (active)
same,Potency,[8],1.05 µM (active)
O=C(O)c1cccnc1Nc1cccc(C(F)(F)F)c1,Potency,[1],inactive
same,Potency,[15],inactive
same,Potency,[18],inactive
same,Potency,[4],inactive
same,Potency,[16],inactive
same,Potency,[10],inactive
same,Potency,[11],inactive
same,Potency,[17],inactive
same,Potency,[5],inactive
same,Potency,[6],inactive
same,Potency,[13],inactive
same,Potency,[7],inactive
same,viability,[8],127%
